Among the data in PubChem BioAssay AID602449 (Sanford-Burnham Center for Chemical Genomics, 2012) are inhibition values, retold here.

Where “and” joins values, the source holds several entries; their conditions need not be identical. Equal entries are not always repeated. Among all 360,000 compounds or so, about 5,000 (1.4%) were called active.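 How the source made its calls: active means inhibition of 50% or more, scaled per plate between neutral and stimulator controls; inactive means the rest.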 Many of the other results were omitted from the sample, so actives are more common in it than they were. Some structures have more than one record in an assay (separate samples or runs), and their calls can disagree.

A word on the inhibition: it is the change of the read-out against control, counted positive when it falls.

This assay can be described thus: mitochondrial permeability transition pore inhibitors, primary screen, biochemical, isolated mouse mitochondria, absorbance (AID 602449).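 Further: 0% = DMSO wells given calcium and 100% = 1 mM EGTA wells.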 Particulars: Ca2+ swelling absorbance, 30 min, at 10 µM, stronger effect = higher value.
Take `COc1ccc(C(=O)COC(=O)c2c(C)noc2C)cc1Cl`: the inhibition was -2.4% (inactive). With `O=C(Nc1nsc(-c2ccccc2)n1)c1ccncc1`, the inhibition is 0.9% (inactive). Consider `O=C(CNCCC1=CCCCC1)Nc1ccccc1N1CCCCCC1`, for which the inhibition is 11.6% (inactive).

Take `CCCNC(=O)C1(C)CCN1C(=O)C1(c2ccccc2)CC1` (stereo not given): the inhibition is -0.6% (inactive). As for `COc1ccc(-c2onc(C)c2-c2ccc3c(c2)OCCO3)c(O)c1`, the figure is 3.2% (inactive). Consider `COc1ccc(NC(=O)c2cc3nc(-c4ccccc4)cc(C)n3n2)cc1OC`, for which the inhibition was 2.1% (inactive). On to `CSc1ccc(/C=C2\NC(=O)NC2=O)cc1`, for which the inhibition is 0.6% (inactive). With `CN(CC(=O)Nc1cccc(F)c1)C(=O)C1=COCCO1`, the inhibition was -2.6% (inactive). As for `COc1ccccc1Oc1ccc(S(=O)(=O)Nc2cccnc2)cc1`, the figure is 82.5% (active); as for `S=C(Nc1ccc(Br)cc1)NC1CCN(Cc2ccccc2)CC1`, 3.1% (inactive); as for `COC(=O)[C@]12CCCCC=C1N(Cc1ccccc1)C(=O)[C@H](CC(=O)NCc1ccc(C)o1)C2`, -0.1% (inactive). Consider `CC(C(=O)Nc1ccc(O)c(C(=O)O)c1)N1C(=O)/C(=C/c2cccs2)SC1=S` (stereo not given), for which the inhibition is -1.2% (inactive). As for `Cc1cc(=O)cc(C)n1-c1ccc(Cl)c(Cl)c1`, the inhibition is -0.1% (inactive). Turning to `CCc1nn(CC(=O)N2CCN(CC)CC2)c(=O)c2cccn12`, the inhibition is -0.4% (inactive). The result for `Cc1ccoc1C(=O)Nc1cccc(Oc2ccccc2)c1` reads -0.1% (inactive); that for `COc1ccc(NC(=O)CN(C)C(=O)c2cccc(S(=O)(=O)N3CCN(c4ccccc4)CC3)c2)cc1`, 1.3% (inactive); that for `O=C(Nc1ccc(C2CC2(Cl)Cl)cc1)c1cccc([N+](=O)[O-])c1` (stereo not given), 77.1% (active). As for `C=CCn1c(N)cc(=O)nc1SCC(=O)Nc1cccc2ccccc12`, the figure is 0.1% (inactive); as for `CCN(CC)CCOC(=O)c1ccc(NC(=O)CNC(=O)c2ccccc2)cc1`, -3.4% (inactive); as for `O=C(Nn1cnc2ccccc2c1=O)c1ccc(F)cc1Cl`, 0.6% (inactive). For `COc1cccc(NC(=O)COc2cc(C)cc3oc(=O)cc(C)c23)c1`, the inhibition was 0.4% (inactive).

For the molecule `CCOC(=O)c1ccc[n+](CC(=O)Nc2ccccc2OC(F)F)c1`, the inhibition was -3.5% (inactive).

For `Fc1cccc2ncnc(OCc3ccccc3)c12`, the inhibition was 0.3% (inactive).

For `CC(=O)OC(COc1ccc(F)cc1)Cn1cnc2ccccc21` (stereo not given), the inhibition was 0.4% (inactive). As for `CC(Nc1ccccc1)c1cccnc1` (stereo not given), the figure is -1.4% (inactive); as for `O=c1c(-c2ccc3c(c2)OCCO3)c(C(F)(F)F)oc2cc(O)cc(O)c12`, 89.4% (active). With `COc1ccc(-c2nc3cc(C)ccn3c2NC2CCCCC2)cc1SC1CCCCC1`, the inhibition was 14.7% (inactive) and 55.4% (active). `O=C(Nc1nnc(C2COc3ccccc3O2)o1)c1ccc(F)cc1` (stereo not given): the inhibition is -3% (inactive). With `O=S(=O)([N-]c1nc2ccccc2nc1-[n+]1ccc(Cc2ccccc2)cc1)c1ccc(Br)s1`, the inhibition is 5% (inactive). On to `O=C(Nc1nc2ccc([N+](=O)[O-])cc2s1)c1ccncc1`, for which the inhibition was 68.5% (active). For `Cc1c(S(=O)(=O)NC(C)c2ccccc2)c(=O)n(C)c(=O)n1C` (stereo not given), the inhibition is 1.4% (inactive).

For the molecule `O=C(NCCOc1ccccc1Cl)C(=O)Nc1ccccc1`, the inhibition is -1.3% (inactive).

For the molecule `Cc1ccc(Sc2ccc(NC(=O)c3ccc(F)cc3)cc2C#N)cc1`, the inhibition is 72.3% (active). The result for `Nc1ncnc2c1ncn2[C@@H]1O[C@H](CNCc2cccn2-c2nccs2)[C@@H](O)[C@H]1O` reads -2.5% (inactive); that for `O=C(Nc1cccc(Br)c1)C1CC(=O)N(C2CCCC2)C1` (stereo not given), -0.1% (inactive). The result for `Clc1ccc(C2=CSC3=Nc4cccc5cccc(c45)N23)cc1` reads 6.8% (inactive); that for `COc1ccc(/C=C/C(=O)Nc2ccc(C34CC5CC(CC(O)(C5)C3)C4)cc2)cc1OC`, -0.1% (inactive). On to `CN(C)CCNC(=O)c1ccc(-c2cn3c(-c4ccc(Oc5ccccc5)cc4)cnc3cn2)cc1`, for which the inhibition is -1.4% (inactive). As for `O=C(Cn1cnc2ccccc2c1=O)NCC1COc2ccccc2O1` (stereo not given), the figure is -0.6% (inactive); as for `CCNS(=O)(=O)c1ccc(NC(=O)Nc2cccc(C(F)(F)F)c2)cc1`, 93.6% (active); as for `Cn1nccc1C(=O)NC1CCCc2c1cnn2-c1ccccc1F` (stereo not given), 102% (active). For the molecule `CC1=C(C(=O)N2CCOCC2)CC(CC(=O)NCCN2CCOCC2)C(=O)N1CCC1=CCCCC1` (stereo not given), the inhibition is 5.2% (inactive).

Take `CC1CCN(c2ccc(-c3ccc(NC(=O)c4ccco4)cc3)nn2)CC1`: the inhibition was 0.3% (inactive). For `Cn1cnc(S(=O)(=O)N2C[C@@H](O)COC[C@@H]3O[C@H](CC(=O)NC4CCC4)CC[C@H]32)c1`, the inhibition is -0.5% (inactive). The result for `CCCCOC(=O)CCCc1ccc([N+](=O)[O-])cc1[N+](=O)[O-]` reads 1.5% (inactive).

In the case of `COc1cccc(C(=O)Nc2nnc(S(=O)(=O)N3CCOCC3)s2)c1`, the inhibition was -1% (inactive). In the case of `S=C(NCCc1ccccc1)N1CCn2cccc2C1c1ccncc1` (stereo not given), the inhibition was -5.1% (inactive). As for `O=C(CN1CCC(NC(=O)Nc2ccccc2)CC1)Nc1cccc([N+](=O)[O-])c1`, the figure is -0.8% (inactive). As for `CCC(C)N(C(=O)Cn1nc(C)c([N+](=O)[O-])c1C)C1CCS(=O)(=O)C1` (stereo not given), the inhibition is 0.4% (inactive). The result for `Cc1ccc(CC(=O)Nc2ccc(OC(F)F)c(Cl)c2)cc1C` reads 60% (active).

Turning to `NC1=NC(=O)C(Cc2cccc(Cl)c2Cl)S1` (stereo not given), the inhibition is 1.7% (inactive).

Consider `COc1ccc(NS(=O)(=O)c2cc(NC(=O)COc3ccccc3F)ccc2OC)cc1`, for which the inhibition was 0.8% (inactive). As to `CCCC1CC(C)(C(=O)Cn2[nH]c(=O)ccc2=O)OC1=O` (stereo not given), the inhibition was -1.2% (inactive).

On to `Cc1ccc(C)c(NC(=O)C2CC(=O)N(C(C)C)C2)c1` (stereo not given), for which the inhibition is -0.7% (inactive).

With `CCOc1cccc2c1OC1(CCCCC1)N1N=C(c3cccnc3)CC21` (stereo not given), the inhibition was 0.5% (inactive).

For `COc1ccc(-n2c(C)cc(C(=O)COC(=O)c3cc(OC)c(OC)cc3NC(=O)c3cccs3)c2C)cc1`, the inhibition was 3.8% (inactive). The result for `CC1(C)CCSC(/C=C/c2ccccc2)=N1` reads 1.3% (inactive). Regarding `Cc1onc(-c2ccccc2)c1C(=O)N1CCN(S(=O)(=O)c2ccccc2C(F)(F)F)CC1`, the inhibition was 0.5% (inactive). As for `COc1ccc(S(=O)(=O)N(C)CC(=O)N2CCCC2)cc1`, the figure is -2.1% (inactive). As for `COC(=O)[C@]1(S(=O)(=O)c2ccccc2)C[C@@H]2ON=C(c3ccc(OC)cc3)[C@@H]2C1`, the figure is 1% (inactive). For the molecule `CCC1=C(OC(=O)N(CC)CC)N2C(=O)OC(=NCCc3c[nH]c4ccccc34)[C@]2(C)[C@H]2C1=CC[C@H]1C(=O)N(CC)C(=O)[C@H]12`, the inhibition was 0% (inactive). As for `CC(=O)c1ccc(NC(=O)Nc2ccc([N+](=O)[O-])cc2C)cc1`, the figure is 94.4% (active); as for `CC1=C(C(=O)N2CCOCC2)CC(CC(=O)NCc2cccc3ccccc23)C(=O)N1CCC1=CCCCC1` (stereo not given), -2.5% (inactive); as for `COc1ccc(Br)cc1C(=O)Nc1cccc(C)c1C`, -1.2% (inactive). The result for `CC(C)Cc1nnc(NC(=O)CCC(=O)Nc2ccc3cn[nH]c3c2)s1` reads 2% (inactive); that for `Cc1cccc(C(=O)OCC(=O)NC(C)C2CC3CCC2C3)c1O` (stereo not given), 0.9% (inactive); that for `CCc1cc2c(N3CCN(c4nnc(CC)s4)CC3)ncnc2s1`, 58.3% (active). Take `CCN(CC)S(=O)(=O)c1ccc(N2CCCC2)c(NS(=O)(=O)c2cccs2)c1`: the inhibition was -2.4% (inactive). In the case of `CCCOCC(O)CC(CC)C(=O)NNC(=S)Nc1ccccc1` (stereo not given), the inhibition was 1.7% (inactive). For `CC(=O)Nc1ccc(C(=O)OCC(=O)Nc2ccc([N+](=O)[O-])cc2C(F)(F)F)cc1`, the inhibition was 36.6% (inactive). As for `CN(C)CCN=c1cc(-c2ccccc2)oc2ccc(Cl)cc12`, the figure is 3% (inactive); as for `O=C(c1ccc(-c2ccccc2)cc1)C1CCCN(C(=O)c2cncs2)C1` (stereo not given), -1.8% (inactive); as for `O=C(Nc1nc2c(F)cc(F)cc2s1)C1COc2ccccc2O1` (stereo not given), 63.7% (active). As for `Cc1csc(NC(=O)CSc2nnc(-c3cccnc3)o2)n1`, the figure is -0.1% (inactive); as for `CCCCCC(O)c1cccc(OCc2ccc3ccccc3n2)c1` (stereo not given), 50.9% (active). As for `CCOC(=O)c1cnc(Nc2nc3ccccc3o2)nc1CSC(=S)N1CCCCC1`, the figure is 1.4% (inactive).

As for `CN(C)Cc1ccc(F)cc1Sc1cc(Cl)ccc1Cl`, the inhibition is 59% (active). Regarding `O=S(=O)(NCC1OCCc2ccccc21)c1ccccc1` (stereo not given), the inhibition was 4.3% (inactive). For `Cc1nc(CNS(=O)(=O)c2ccc(Oc3ccccc3)cc2)cs1`, the inhibition was 88.7% (active).

On to `Cc1c(Cl)cccc1NC(=O)NCCCN1CCCC1=O`, for which the inhibition was -0.1% (inactive). As for `CC(C)N(C(=O)[C@H]1C[C@H](CC(=O)NC(C)(C)C)C(=O)N2CCc3c([nH]c4ccc(Cl)cc34)[C@]12C)C(C)C`, the figure is -1.7% (inactive); as for `CC1=C(C(=O)N(C)C)CC(CC(=O)NCCc2ccccn2)C(=O)N1CCC1=CCCCC1` (stereo not given), -0.3% (inactive).

Take `O=C(NCCc1ccccc1)C1CC1`: the inhibition was -0.4% (inactive). The result for `Cc1cc(C)cc(OCC(=O)NCc2cc(C)nc3ccccc23)c1` reads 4.6% (inactive). The result for `CCOC(=O)/C(N=Nc1cc(C(=O)O)cc(C(=O)O)c1)=C(\O)CCl` reads -2.4% (inactive). The result for `COc1ccc(-c2nc3cnccn3c2NC2CCCCC2)cc1-c1cccc(Cl)c1` reads 2% (inactive) and -0.2% (inactive). Take `CN(C)C(=O)c1cc(Br)ccc1Cl`: the inhibition is 1.1% (inactive). `O=C(Nc1ccccc1)Nc1nc2ccccc2s1`: the inhibition is 96.5% (active).

Turning to `Cc1c(C)n2c(SCC(=O)NC3CCCC3)nnc2[nH]c1=O`, the inhibition is -1.2% (inactive). As for `COc1ccc2oc(C(=O)N(CC(C)C)C3CCS(=O)(=O)C3)c(C)c2c1` (stereo not given), the figure is -1.1% (inactive); as for `Nn1cnnc1N/N=C/c1cc([N+](=O)[O-])c(Cl)cc1Cl`, 0.6% (inactive); as for `CCOC(=O)c1cc2cc(-c3c(C(=O)OCC)oc4cc(O)cc(O)c4c3=O)ccc2o1`, 50.9% (active). For `COC(=O)c1c(C)[nH]c(C(=O)/C=C/c2ccc(Cl)cc2)c1C`, the inhibition is 102% (active). As for `O=C(CCl)Nc1ccc(Sc2ccc(NC(=O)CCl)cc2)cc1`, the figure is 6% (inactive); as for `COCCN(C(=O)CCC(=O)Nc1nccs1)C(C(=O)NC(C)(C)C)c1ccc(Cl)cc1` (stereo not given), 0.1% (inactive).
